# Laboratory results as given in PubChem BioAssay AID2781 (National Center for Advancing Translational Sciences (NCATS), 2010).
# Calls of active or inactive are those of the source.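 How the source made its calls: active means compound whose NMR saturation transfer difference test with menin is positive, showing direct binding to the protein; inactive means the rest.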
# Target: Menin (Homo sapiens) (UniProt O00255)
# Test: Confirmation of Inhibitors Targeting the Menin-MLL Interaction in MLL Related Leukemias: NMR spectroscopy to verify direct binding of compounds to menin
# Settings: purified menin, NMR STD binding, 100 uM
# Excerpt: qHTS Assay for Inhibitors Targeting the Menin-MLL Interaction in MLL Related Leukemias NIH Chemical Genomics Center [NCGC] NIH Molecular Libraries Probe Centers Network [MLPCN] MLPCN Grant: MH084875-01A1 Assay Submitter (PI): Jolanta Grembecka, Tomasz Cierpicki, University of Virginia Translocations of the MLL (Mixed Lineage Leukemia) gene are frequently found in human leukemias affecting both children and adults. Fusion of MLL to one of more than 60 genes results in generation of oncogenic proteins upregulating Hox genes, which are vital to blood cell development. Patients harboring fusion of the MLL gene suffer from aggressive leukemias and respond poorly to available therapies. All of the oncogenic fusion proteins have a preserved N-terminal fragment of MLL that has been identified to interact with menin. It has been recently discovered that association with menin is critical to the leukemogenic activity of the MLL fusion oncoproteins. Selective targeting of the menin-MLL interaction could provide an attractive therapeutic approach to develop novel drugs for MLL-related leukemias. Small molecules blocking the menin-MLL interaction should reverse the oncogenic potential of MLL fusion proteins. We have developed and optimized a fluorescence polarization-based assay for the identification of Menin-MLL inhibitors. The assay was run employing two different MLL-derived peptides. […]
# Sequence of Menin (Homo sapiens) (O00255 whole entry, looked up): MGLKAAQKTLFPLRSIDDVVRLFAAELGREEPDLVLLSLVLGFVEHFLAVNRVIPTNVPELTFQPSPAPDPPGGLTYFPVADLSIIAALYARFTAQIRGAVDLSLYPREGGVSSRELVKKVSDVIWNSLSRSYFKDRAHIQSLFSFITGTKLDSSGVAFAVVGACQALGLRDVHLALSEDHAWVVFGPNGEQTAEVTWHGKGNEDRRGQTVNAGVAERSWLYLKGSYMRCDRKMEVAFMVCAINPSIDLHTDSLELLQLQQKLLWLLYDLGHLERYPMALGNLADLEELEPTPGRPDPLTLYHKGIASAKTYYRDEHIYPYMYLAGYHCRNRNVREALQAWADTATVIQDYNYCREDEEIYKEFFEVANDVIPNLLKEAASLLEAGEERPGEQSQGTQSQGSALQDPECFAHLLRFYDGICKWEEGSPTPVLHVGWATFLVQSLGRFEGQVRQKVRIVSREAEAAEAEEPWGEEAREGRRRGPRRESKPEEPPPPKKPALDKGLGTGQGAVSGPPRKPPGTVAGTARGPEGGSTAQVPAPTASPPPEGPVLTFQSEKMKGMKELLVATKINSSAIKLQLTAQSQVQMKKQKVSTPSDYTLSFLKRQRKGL
row,SMILES,outcome
1,CCCCn1c(=O)c(C(=O)Nc2ccsc2C(=O)OC)c(O)c2ccccc21,inactive; negative
2,c1cc2cc(c1)C[n+]1ccc(c3ccccc31)NCc1ccc(cc1)CNc1cc[n+](c3ccccc13)C2,inactive; negative
